Measured values taken from PubChem BioAssay (EPA / NIEHS).
Records with an inconclusive call do not appear. The source made the active and inactive calls. Rule for the calls: active = hit-call score of the fitted dose curve at least 0.9, where 1 is the maximum; inconclusive = response in the unintended direction; inactive = score below 0.9.

target: human RAR-related Orphan Receptor beta (RORb), RORB (gene 6096) (UniProt Q92753); assay: ATG_RORb_TRANS: Attagene TRANS-FACTORIAL HepG2 Assay for human RAR-related Orphan Receptor beta (RORb) (AID 2283010)
Procedure, shortened: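 Multiplexed transcription-factor reporter assay: HepG2 cells transiently carrying NR-Gal4/GAL4-UAS constructs, 24 h treatment, mRNA quantified by RT-PCR plus capillary electrophoresis fluorescence; activity scored as induction over DMSO.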

human RAR-related Orphan Receptor beta (RORb), RORB (gene 6096), sequence (Q92753 whole entry, looked up, the tested form may be a part): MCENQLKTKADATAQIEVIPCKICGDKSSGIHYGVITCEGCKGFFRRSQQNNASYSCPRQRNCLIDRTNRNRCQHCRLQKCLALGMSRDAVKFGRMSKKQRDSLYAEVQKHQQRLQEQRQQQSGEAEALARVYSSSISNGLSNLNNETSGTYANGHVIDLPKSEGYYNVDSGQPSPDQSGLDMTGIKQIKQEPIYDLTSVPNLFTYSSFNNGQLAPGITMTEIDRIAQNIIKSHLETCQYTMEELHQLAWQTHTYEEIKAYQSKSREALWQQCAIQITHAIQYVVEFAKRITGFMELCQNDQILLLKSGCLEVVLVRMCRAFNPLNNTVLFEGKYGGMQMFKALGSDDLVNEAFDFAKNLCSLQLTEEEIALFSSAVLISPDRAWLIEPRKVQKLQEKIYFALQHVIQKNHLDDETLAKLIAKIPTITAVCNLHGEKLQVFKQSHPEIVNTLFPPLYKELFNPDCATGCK

outcome, inactive:
COc1cc(NC(=O)CC(C)=O)c(OC)cc1Cl
CN(C)CCCN(C)C
CCCCCCCCCCC=CC#N
CCCCCC(C)O (stereo not drawn)
CC1=NN(c2cc(S(=O)(=O)O)ccc2Cl)C(=O)C1N=Nc1ccccc1 (stereo not drawn)
CCCCC(CC)COC(=O)c1ccccc1O (stereo not drawn)
COC(=O)c1ccc2cc(C(=O)OC)ccc2c1
CNC(=S)NN
C=C[Si](OC(C)=O)(OC(C)=O)OC(C)=O
NC(=O)OCC(COC(N)=O)c1ccccc1
C=C(C)C(=O)OCCO
CC(=O)Oc1ccc(C(C)=O)cc1
O=C(O)CCCCCCCCCC(=O)O
